{"source": "PubChem BioAssay (NCI)", "note": "“And” between values parts separate entries of the source, which are not always exact repeats. Identical values can stand only once. Compounds without any hit were thinned out: in the full panel of roughly 83,000, 20% have a hit.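 Interpretation: 100, growth as untreated; towards 0, rising growth inhibition; 0, no net growth; 0 to -100, cell death. Compounds scoring below 10 were considered active.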 The source made the active and inactive calls."}
{"tested_on": "MCF7 breast", "assay": "NCI-60 one-dose screen, 48 h (100 = growth as untreated, 0 = no growth, -100 = all killed)", "details": "10 µM unless noted"}
{"smiles": "CC1OC(OC2C(OC3CCC4(C)C(CCC5(C)C4CC=C4C6CC(C)(C)CCC6(C(=O)O)CCC45C)C3(C)CO)OCC(O)C2O)C(O)C(O)C1O", "note": "(centres undefined)", "growth": "-88% [100 µM] (active) and -90.5% [100 µM] (active)"}
{"smiles": "O=C(O)CCCOc1cc(-c2ccccc2F)nc2cc3c(cc12)OCO3", "growth": "9.31% [100 µM] (active) and -50% [100 µM] (active)"}
{"smiles": "COc1ccc2nc3c4c(nccc4c2c1)-c1ncccc1C3=O", "growth": "-82% [50 µM] (active) and -100% [50 µM] (active)"}
{"smiles": "CCOC(=O)COc1cc(-c2ccccc2F)nc2cc3c(cc12)OCO3", "growth": "42.6% [100 µM] (inactive) and 19.5% [100 µM] (inactive)"}
{"smiles": "N=C1C(=N)c2ccccc2-c2ccccc21", "growth": "30.7% [100 µM] (inactive) and 0.817% [100 µM] (active)"}
{"smiles": "C=C1C(=O)OC2CC1C(OC(=O)/C=C/c1ccccc1)C/C(C)=C/CC/C(C)=C/CCC2(C)O", "note": "(centres undefined)", "growth": "-76% [100 µM] (active) and -30% [100 µM] (active)"}
{"smiles": "CCOc1ccc(NC(=O)/C(=N\\N)C(C(=O)OC)c2nc3ccc(Cl)cc3[nH]c2=O)cc1", "note": "(centres undefined)", "growth": "73% [100 µM] (inactive) and 60.5% [100 µM] (inactive)"}
{"smiles": "Cc1ccc(NC(=S)C#N)cc1Cl", "growth": "-25.7% [100 µM] (active) and -100% [100 µM] (active)"}
{"smiles": "CCOc1cc2c(cc1O)/C(=N\\OC)C[C@@H]1[C@@H]2CC[C@]2(C)[C@@H](O)CC[C@@H]12", "growth": "0.562% [100 µM] (active) and -100% [100 µM] (active)"}
{"smiles": "CC1=C(Cl)C[C@@H](/C(C)=C\\Cl)O[C@@]1(O)C(Br)Br", "growth": "19.3% [100 µM] (inactive) and -76.7% [100 µM] (active)"}
{"smiles": "CC(C)(C)N/N=C(/Cc1nc2c3c(ccc2[nH]c1=O)C(=O)c1ccccc1C3=O)C(=O)NC1=C(Cl)C(=O)c2ccccc2C1=O", "growth": "6.76% [100 µM] (active) and -75.9% [100 µM] (active)"}
{"smiles": "S=C1NC2=C(COc3ccccc32)C(c2ccc(Cl)cc2)N1", "note": "(centres undefined)", "growth": "-4.81% [100 µM] (active) and -100% [100 µM] (active)"}
{"smiles": "C=c1c2ccccc2oc2nc3[nH]c(N)c(C#N)c(N)c3c(=N)c12", "growth": "25.6% [100 µM] (inactive) and 0.562% [100 µM] (active)"}
{"smiles": "C=C(C)C1CC2(C)C(C)CC(O)CC2C(OC(=O)C=C(C)C)C1O", "note": "(centres undefined)", "growth": "5.38% [100 µM] (active) and 25.4% [100 µM] (inactive)"}
{"smiles": "COc1ccc2c(c1)C(OC)C1c3c(cc4c(c3-2)OCO4)CCN1C", "note": "(centres undefined)", "growth": "-76.9% [100 µM] (active) and -70% [100 µM] (active)"}
{"smiles": "CC1=CC[C@@H]2[C@@H](CC[C@@]2(C)O)C(C)(C)[C@H]1CC[C@@H]1[C@@]2(C)CCC(=O)C(C)(C)O[C@@H]2CC[C@]1(C)O", "growth": "-36.8% [100 µM] (active) and -100% [100 µM] (active)"}
{"smiles": "Cc1c2c(c(C)c3c[n+](C)ccc13)Oc1ccccc1O2", "growth": "-33.4% [100 µM] (active) and -100% [100 µM] (active)"}
{"smiles": "O=C(CCc1ccccc1)ON1C(=S)NC(c2ccccc2)(c2ccccc2)C1=S", "growth": "-45.8% [100 µM] (active) and 5.76% [100 µM] (active)"}
{"smiles": "COc1ccc(OC)c(Cc2cnc3nc(N)nc(N)c3c2C)c1", "growth": "3.33% [100 µM] (active) and -100% [100 µM] (active)"}
{"smiles": "CC1=CC[C@@H]2[C@@H](CC[C@@]2(C)O)C(C)(C)[C@H]1CC[C@@H]1[C@@]2(C)CC[C@@H](O)C(C)(C)O[C@@H]2CC[C@]1(C)O", "growth": "-12.8% [100 µM] (active) and -70.8% [100 µM] (active)"}
{"smiles": "Cc1ccc(/C=N/Nc2cc(C)c3cccc(C)c3n2)s1", "growth": "-73.1% [100 µM] (active) and -100% [100 µM] (active)"}
{"smiles": "CN1CCc2cc3c(c4c2C1C(O)c1ccccc1-4)OCO3", "note": "(centres undefined)", "growth": "-24.6% [100 µM] (active) and -58.3% [100 µM] (active)"}
{"smiles": "COC(=O)[C@]1(C)CCC[C@@]2(C)[C@@H]3C[C@@H]4[C@H]5C[C@@]3(CC[C@@H]21)C[C@@]45C", "growth": "-81% [100 µM] (active) and -80% [100 µM] (active)"}
{"smiles": "Cc1cc(O)c2c(c1)C(=O)C(c1c(C)cc3c(c1O)C(=O)C1OC1C3=O)=CC2=O", "note": "(centres undefined)", "growth": "-64.5% [100 µM] (active) and -90% [100 µM] (active)"}
